Growth data for 17 compounds are collected here from PubChem BioAssay (NCI).

Several values for one entry are separate records, joined by “and”; a condition that tells them apart may be missing. Equal values may be shown once. The panel holds about 83,000 compounds, 20% with a hit somewhere; the sample as a whole holds those more often.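 The endpoint reported here, percent growth, reads 100 for growth as untreated, 0 for no net growth and -100 for all cells dead.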 Activity calls are given as the source filed them. Rule for the calls: active = growth percent below 10; inactive = the rest.

This assay concerns MDA-MB-468 breast. Nature of the assay: NCI-60 one-dose screen, 48 h (100 = growth as untreated, 0 = no growth, -100 = all killed). The conditions noted are these: 10 µM unless noted.
For `COc1cc(C(=O)c2cc(C)c3[nH]c4ccc(Cl)cc4c3c2C)cc(OC)c1OC`, the growth is -13.2% (active).
In the case of `CC1=CC(c2ccco2)=C2C(N)=NNC2N1` (configuration not stated), the growth is 104% (inactive).
For the compound `CC1(C)OC(=O)CC1=O`, the growth was 100% (inactive).
In the case of `CN1CCc2c(Sc3ccc(C(=O)NO)cc3)c3ccccc3n2C1`, the growth is 21% (inactive).
Next, `CN(C)Cc1ccc(NC(=O)c2cncc(C#Cc3cnc(N)c4ncccc34)c2)cc1C(F)(F)F`: 84% (inactive); `COc1ccccc1N(C(C)=O)C1=C(Cl)C(=O)c2ccccc2C1=O`: -92.8% (active).
As for `CN1C(=O)C(N=Nc2ccc([N+](=O)[O-])cc2)SC1=S` (configuration not stated), the growth is 84.6% (inactive) and 85.1% (inactive).
Next, `CCOC(=O)c1c(C)nc2c(c1N)/C(=C/c1cccs1)C(=O)N2Cc1ccccc1`: 47.6% (inactive); `CCCC(=O)NC(c1ccc(N(CC)CC)cc1)c1cc(C)c2cccnc2c1O` (configuration not stated): -16.1% (active).
As for `O=C(/C=C/c1ccccc1)c1cccc2ccccc12`, the figure is -2.6% (active); as for `O=C(Nc1ccc(OS(=O)(=O)c2ccc(F)cc2)cc1)C12CC3CC(CC(C3)C1)C2`, 39.4% (inactive); as for `CCOC(=O)C1=C(C)Nc2nc3ccccc3n2C1c1ccccc1` (configuration not stated), 85.6% (inactive).
Take `NS(=O)(=O)Oc1ccc2nc(Nc3ccc(F)c(F)c3)ccc2c1`: the growth is 96.9% (inactive).
On to `NC(=O)CC1C=CCC1` (configuration not stated), for which the growth is 111% (inactive).
Take `Nc1cc(O)cc(O)c1`: the growth is 107% (inactive).
For the compound `Cc1cnc(Nc2ccc(OCCN3CCCC3)cc2)nc1NCc1ccco1`, the growth is 80.8% (inactive).
On to `Fc1ccc(NCc2nnc(-c3ccc(Cl)cc3)o2)cc1`, for which the growth is 56.9% (inactive).
